Reference: PubChem BioAssay (EPA / NIEHS)
Inconclusive results are not listed. Activity calls are given as the source filed them. How the source made its calls, unless noted: active means hit-call score of the fitted dose curve at least 0.9, where 1 is the maximum; inactive means score below 0.9.

Tests used:
[1] = ATG_NFI_CIS: Attagene CIS-FACTORIAL HepG2 Assay for human Nuclear Factor I (NFI) (AID 2282989); details: HepG2 cis-regulatory reporter, NFI response element transcription; actives raise or lower the signal
Procedure, shortened: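 HepG2 cells transiently transfected with cis-element-driven multiplexed reporter transcription units, dosed for 24 h. Reporter mRNA quantified by RT-PCR, fluorescent labelling, HpaI digestion and capillary electrophoresis; bidirectional fit versus DMSO baseline.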

[2] = biological target: Myc proto-oncogene protein (Homo sapiens) (UniProt P01106); experiment: ATG_Myc_CIS: Attagene CIS-FACTORIAL HepG2 Assay for human Myelocytomatosis (Myc) Proto-Oncogene Transcription Factor (AID 2282990); details: HepG2, Attagene cis-reporter transcription factor activity; actives raise or lower the signal
Myc proto-oncogene protein (Homo sapiens), sequence (P01106 whole entry, looked up): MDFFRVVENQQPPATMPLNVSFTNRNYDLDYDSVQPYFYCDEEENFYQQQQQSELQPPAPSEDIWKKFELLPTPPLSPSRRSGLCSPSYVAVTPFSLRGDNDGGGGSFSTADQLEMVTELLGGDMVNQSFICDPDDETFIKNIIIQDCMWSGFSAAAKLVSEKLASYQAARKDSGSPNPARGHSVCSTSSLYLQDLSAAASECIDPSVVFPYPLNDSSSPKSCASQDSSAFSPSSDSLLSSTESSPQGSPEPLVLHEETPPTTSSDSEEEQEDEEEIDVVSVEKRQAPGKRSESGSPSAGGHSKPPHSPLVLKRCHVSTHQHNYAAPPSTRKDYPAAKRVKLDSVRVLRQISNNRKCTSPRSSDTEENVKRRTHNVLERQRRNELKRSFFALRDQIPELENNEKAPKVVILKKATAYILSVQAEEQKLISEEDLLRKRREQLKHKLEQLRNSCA
Procedure, shortened: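 Cells of the HepG2 human liver line bear multiple cis-driven reporter transcription units. Reporter mRNA after 24 h exposure is reverse-transcribed, amplified, labelled and resolved by capillary electrophoresis, with gain- or loss-of-signal fitting relative to DMSO.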

[3] = ATG_NRF2_ARE_CIS: Attagene CIS-FACTORIAL HepG2 Assay for human Nuclear Factor Erythroid 2 Related Factor 2 (NFR2) response to Antioxidant Response Elements (ARE) (AID 2282992); details: HepG2 Attagene ARE/NRF2 reporter, transcription factor activity; actives raise or lower the signal;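 on AC50: reporter mRNA level measured by RT-PCR and capillary electrophoresis fluorescence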
Procedure, shortened: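 Cis-factorial assay: transfected HepG2 reporter library, 24 h dosing, mRNA readout via RT-PCR/CE; DMSO-referenced bidirectional analysis.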

[4] = ATG_Oct_MLP_CIS: Attagene CIS-FACTORIAL HepG2 Assay for human Octamer-Binding Transcription Factor (Oct) (AID 2282993); details: HepG2 Attagene cis-factorial Oct reporter, mRNA; actives raise or lower the signal
Procedure, shortened: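 HepG2 cells transiently transfected with cis-promoter-driven multiplexed reporter transcription units, dosed for 24 h. Reporter mRNA quantified by RT-PCR, fluorescent labelling, HpaI digestion and capillary electrophoresis; bidirectional fits versus DMSO baseline.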

[5] = biological target: Cellular tumor antigen p53 (Homo sapiens) (UniProt P04637); experiment: ATG_p53_CIS: Attagene CIS-FACTORIAL HepG2 Assay for human p53 Transcription Factor (AID 2282994); details: HepG2 p53 cis-element reporter, Attagene mRNA; actives raise or lower the signal
Cellular tumor antigen p53 (Homo sapiens), sequence (P04637 whole entry, looked up): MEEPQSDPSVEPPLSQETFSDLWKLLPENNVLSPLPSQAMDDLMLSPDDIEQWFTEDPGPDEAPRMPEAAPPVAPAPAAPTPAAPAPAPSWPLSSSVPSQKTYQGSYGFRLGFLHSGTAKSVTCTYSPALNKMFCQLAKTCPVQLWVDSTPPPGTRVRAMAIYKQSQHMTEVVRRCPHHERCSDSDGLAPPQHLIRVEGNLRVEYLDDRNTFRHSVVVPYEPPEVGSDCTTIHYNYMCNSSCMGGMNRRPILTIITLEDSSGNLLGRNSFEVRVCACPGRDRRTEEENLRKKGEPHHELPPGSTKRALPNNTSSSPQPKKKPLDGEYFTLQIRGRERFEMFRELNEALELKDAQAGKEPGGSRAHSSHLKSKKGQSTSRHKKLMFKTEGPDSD
Procedure, shortened: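 Using HepG2 hepatoma cells carrying cis-acting multiplexed reporters, mRNA induction is detected after a 24 h exposure. Gain- and loss-of-signal responses are fitted relative to DMSO-treated cells.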

[6] = BSK_3C_TissueFactor: BioMAP Diversity Plus: 3C Assay for Tissue Factor Biomarker Activity (AID 2282997); details: BioMAP 3C HUVEC, tissue factor biomarker readout; actives raise or lower the signal
Procedure, shortened: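 Endothelial monolayers (human umbilical vein, primary) are dosed, incubated 24 h, and assayed for Tissue Factor by ELISA; DMSO serves as negative control for bidirectional fitting.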

[7] = BSK_3C_uPAR: BioMAP Diversity Plus: 3C Assay for Urokinase-type plasminogen activator receptor (uPAR) Biomarker Activity (AID 2282998); details: BioMAP 3C HUVEC, uPAR biomarker ELISA; actives raise or lower the signal
Procedure, shortened: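 Human umbilical vein endothelial primary cells were exposed to test chemical for 24 h. Cell-surface uPAR was then quantified by ELISA, and responses were fitted bidirectionally against DMSO as negative control and baseline.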

[8] = BSK_3C_VCAM1: BioMAP Diversity Plus: 3C Assay for Vascular cell adhesion molecule 1 (VCAM1) Biomarker Activity (AID 2282999); details: BioMAP 3C HUVEC, VCAM1 ELISA, cytokine-stimulated; actives raise or lower the signal
Procedure, shortened: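 Endothelial cells from human umbilical vein are treated with test chemical. At 24 h, VCAM-1 is measured by ELISA, and responses in either direction are fitted relative to DMSO.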

[9] = BSK_4H_Eotaxin3: BioMAP Diversity Plus: 4H Assay for Eotaxin 3 Biomarker Activity (AID 2283000); details: primary human endothelial cells (HUVEC); actives raise or lower the signal
Procedure, shortened: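 ELISA quantitation of CCL26 (Eotaxin-3) protein from chemically dosed human vascular endothelial cells at 24 h; increases and decreases both scored relative to DMSO-treated baseline.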

[10] = read-out: Intercellular Adhesion Molecule 1 (ICAM1), ICAM1 (gene 3383); experiment: BSK_3C_ICAM1: BioMAP Diversity Plus: 3C Assay for Intercellular Adhesion Molecule 1 (ICAM1) Biomarker Activity (AID 2283003); details: primary human endothelial cells (HUVEC); actives raise or lower the signal
Procedure, shortened: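 HUVEC primary cells stimulated under 3C conditions; ICAM1 measured by ELISA 24 h after compound dosing. Curves fitted bidirectionally against the DMSO baseline. Overt cytotoxicity checked by SRB staining of parallel cultures.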

[11] = BSK_3C_Proliferation: Cell Proliferation Assessment in the BioMAP Diversity Plus: 3C Assay (AID 2283006); details: primary human endothelial cells (HUVEC);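 on AC50: potency may reflect either rise or fall in cell number versus DMSO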
Procedure, shortened: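 Subconfluent HUVEC (3C system) cultured with chemical; relative cell number read at 48 h by sulforhodamine B total-protein staining (0.1% SRB after 10% TCA fixation, 560 nm). Bidirectional fit relative to DMSO.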

[12] = biological target: Peroxisome proliferator-activated receptor gamma (Homo sapiens) (UniProt P37231); experiment: ATG_PPARg_TRANS: Attagene TRANS-FACTORIAL HepG2 Assay for human Peroxisome Proliferator-activated Receptor-gamma (PPARg) (AID 2283007; active means hit-call score of the fitted dose curve at least 0.9, where 1 is the maximum)
Peroxisome proliferator-activated receptor gamma (Homo sapiens), sequence (P37231 whole entry, looked up, the tested form may be a part): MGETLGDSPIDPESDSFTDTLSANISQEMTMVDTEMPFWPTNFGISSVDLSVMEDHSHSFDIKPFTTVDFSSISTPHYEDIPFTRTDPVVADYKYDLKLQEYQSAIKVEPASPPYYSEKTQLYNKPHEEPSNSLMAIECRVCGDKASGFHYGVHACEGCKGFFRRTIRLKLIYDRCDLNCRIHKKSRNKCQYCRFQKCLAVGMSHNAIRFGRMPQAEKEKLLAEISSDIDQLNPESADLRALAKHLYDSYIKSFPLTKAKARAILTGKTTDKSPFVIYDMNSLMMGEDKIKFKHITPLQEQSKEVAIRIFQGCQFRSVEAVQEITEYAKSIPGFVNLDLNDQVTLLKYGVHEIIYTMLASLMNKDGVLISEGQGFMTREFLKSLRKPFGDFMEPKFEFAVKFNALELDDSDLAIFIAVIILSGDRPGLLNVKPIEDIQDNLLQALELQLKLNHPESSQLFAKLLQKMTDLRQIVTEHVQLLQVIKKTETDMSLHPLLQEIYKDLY
Procedure, shortened: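 HepG2 cells transiently transfected with multiplexed GAL4-UAS reporter units and exogenous chimeric NR-Gal4 proteins; reporter mRNA quantified after 24 h compound exposure by RT-PCR, fluorescent labelling, HpaI digestion and capillary electrophoresis; gain-of-signal fitted versus DMSO baseline.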

[13] = biological target: Nuclear receptor subfamily 1 group I member 2 (Homo sapiens) (UniProt O75469); experiment: ATG_PXR_TRANS: Attagene TRANS-FACTORIAL HepG2 Assay for human Pregnane X Receptor (PXR) (AID 2283008; active means hit-call score of the fitted dose curve at least 0.9, where 1 is the maximum)
Nuclear receptor subfamily 1 group I member 2 (Homo sapiens), sequence (O75469 whole entry, looked up, the tested form may be a part): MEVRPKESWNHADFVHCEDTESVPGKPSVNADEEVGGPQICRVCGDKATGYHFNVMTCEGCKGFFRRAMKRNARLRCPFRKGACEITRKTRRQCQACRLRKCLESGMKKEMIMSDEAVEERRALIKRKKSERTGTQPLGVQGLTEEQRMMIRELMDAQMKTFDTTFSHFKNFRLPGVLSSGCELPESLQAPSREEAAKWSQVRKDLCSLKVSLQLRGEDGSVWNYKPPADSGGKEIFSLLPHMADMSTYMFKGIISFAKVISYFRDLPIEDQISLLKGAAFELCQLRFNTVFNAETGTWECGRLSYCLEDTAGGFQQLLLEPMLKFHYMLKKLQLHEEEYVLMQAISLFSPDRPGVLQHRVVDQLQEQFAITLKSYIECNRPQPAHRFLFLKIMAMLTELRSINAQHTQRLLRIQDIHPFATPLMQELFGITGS
Procedure, shortened: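 Fluorescence intensity of FAM-labelled, HpaI-digested reporter amplicons, separated by capillary electrophoresis, quantifies induction. HepG2 cells with PXR-Gal4 trans-reporter system were exposed 24 h; DMSO defines baseline.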

[14] = biological target: human RAR-related Orphan Receptor beta (RORb), RORB (gene 6096) (UniProt Q92753); experiment: ATG_RORb_TRANS: Attagene TRANS-FACTORIAL HepG2 Assay for human RAR-related Orphan Receptor beta (RORb) (AID 2283010; active means hit-call score of the fitted dose curve at least 0.9, where 1 is the maximum)
human RAR-related Orphan Receptor beta (RORb), RORB (gene 6096), sequence (Q92753 whole entry, looked up, the tested form may be a part): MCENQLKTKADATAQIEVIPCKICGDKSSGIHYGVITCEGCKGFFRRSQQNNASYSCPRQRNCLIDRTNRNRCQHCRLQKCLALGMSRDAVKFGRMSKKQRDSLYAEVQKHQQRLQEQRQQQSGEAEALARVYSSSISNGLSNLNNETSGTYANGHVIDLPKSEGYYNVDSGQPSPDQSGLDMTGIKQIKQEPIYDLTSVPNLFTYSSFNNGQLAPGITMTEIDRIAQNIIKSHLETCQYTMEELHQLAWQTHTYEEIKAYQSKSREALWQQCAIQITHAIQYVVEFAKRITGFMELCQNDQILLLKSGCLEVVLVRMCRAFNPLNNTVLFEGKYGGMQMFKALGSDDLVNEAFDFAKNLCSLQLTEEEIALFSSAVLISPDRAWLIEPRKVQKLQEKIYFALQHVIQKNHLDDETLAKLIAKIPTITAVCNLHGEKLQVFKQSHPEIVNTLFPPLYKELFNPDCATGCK
Procedure, shortened: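 HepG2 cells transiently transfected with GAL4-UAS reporter units expressing chimeric NR-Gal4 protein; reporter mRNA measured 24 h after dosing by RT-PCR, 6-FAM labelling and capillary electrophoresis. Gain-of-signal fitted relative to DMSO baseline.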

[15] = biological target: human Peroxisome Proliferator-activated Receptor alpha (PPARa), PPARA (gene 5465) (UniProt Q07869); experiment: ATG_PPARa_TRANS: Attagene TRANS-FACTORIAL HepG2 Assay for human Peroxisome Proliferator-activated Receptor alpha (PPARa) (AID 2283001; active means hit-call score of the fitted dose curve at least 0.9, where 1 is the maximum)
human Peroxisome Proliferator-activated Receptor alpha (PPARa), PPARA (gene 5465), sequence (Q07869 whole entry, looked up, the tested form may be a part): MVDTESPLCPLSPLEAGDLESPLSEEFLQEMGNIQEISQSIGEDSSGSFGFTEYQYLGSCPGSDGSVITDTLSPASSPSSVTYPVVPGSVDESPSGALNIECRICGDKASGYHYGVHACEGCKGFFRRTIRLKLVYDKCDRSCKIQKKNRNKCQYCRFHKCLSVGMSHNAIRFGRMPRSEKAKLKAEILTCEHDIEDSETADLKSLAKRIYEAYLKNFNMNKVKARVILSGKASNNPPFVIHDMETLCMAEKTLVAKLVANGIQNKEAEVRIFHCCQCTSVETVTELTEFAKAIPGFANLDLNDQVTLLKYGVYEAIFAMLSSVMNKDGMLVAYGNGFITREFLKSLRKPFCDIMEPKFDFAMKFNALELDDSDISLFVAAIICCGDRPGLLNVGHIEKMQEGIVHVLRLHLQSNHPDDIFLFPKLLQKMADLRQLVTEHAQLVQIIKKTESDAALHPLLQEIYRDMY
Procedure, shortened: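 Read-out is fluorescence of reporter cDNA fragments resolved by capillary electrophoresis after RT-PCR. Human HepG2 liver cells carried transfected PPARa-Gal4 chimera and GAL4-UAS reporter units, treated 24 h; activity scored as increase over DMSO.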

[16] = biological target: human Retinoic Acid Receptor gamma (RARg), RARG (gene 5916) (UniProt P13631); experiment: ATG_RARg_TRANS: Attagene TRANS-FACTORIAL HepG2 Assay for human Retinoic Acid Receptor gamma (RARg) (AID 2283009; active means hit-call score of the fitted dose curve at least 0.9, where 1 is the maximum)
human Retinoic Acid Receptor gamma (RARg), RARG (gene 5916), sequence (P13631 whole entry, looked up, the tested form may be a part): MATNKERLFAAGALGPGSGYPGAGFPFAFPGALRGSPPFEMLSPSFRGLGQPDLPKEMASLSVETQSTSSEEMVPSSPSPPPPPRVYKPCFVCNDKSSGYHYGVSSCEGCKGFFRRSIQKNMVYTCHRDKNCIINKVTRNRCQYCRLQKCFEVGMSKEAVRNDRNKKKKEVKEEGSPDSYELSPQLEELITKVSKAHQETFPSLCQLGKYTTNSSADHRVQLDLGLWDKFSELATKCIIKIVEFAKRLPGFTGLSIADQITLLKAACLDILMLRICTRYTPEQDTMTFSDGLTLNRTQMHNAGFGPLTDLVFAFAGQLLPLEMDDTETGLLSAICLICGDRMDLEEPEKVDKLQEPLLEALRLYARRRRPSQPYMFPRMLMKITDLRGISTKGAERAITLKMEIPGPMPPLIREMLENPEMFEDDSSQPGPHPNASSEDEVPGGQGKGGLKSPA
Procedure, shortened: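 HepG2 transiently transfected with GAL4-UAS reporter units and chimeric NR-Gal4 constructs; 24 h compound exposure. Reporter mRNA quantified by RT-PCR, FAM labeling, HpaI digestion and capillary electrophoresis; gain-of-signal versus DMSO.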

[17] = biological target: human Retinoic Acid Receptor beta (RARb), RARB (gene 5915) (UniProt P10826); experiment: ATG_RARb_TRANS: Attagene TRANS-FACTORIAL HepG2 Assay for human Retinoic Acid Receptor beta (AID 2283004; active means hit-call score of the fitted dose curve at least 0.9, where 1 is the maximum)
human Retinoic Acid Receptor beta (RARb), RARB (gene 5915), sequence (P10826 whole entry, looked up, the tested form may be a part): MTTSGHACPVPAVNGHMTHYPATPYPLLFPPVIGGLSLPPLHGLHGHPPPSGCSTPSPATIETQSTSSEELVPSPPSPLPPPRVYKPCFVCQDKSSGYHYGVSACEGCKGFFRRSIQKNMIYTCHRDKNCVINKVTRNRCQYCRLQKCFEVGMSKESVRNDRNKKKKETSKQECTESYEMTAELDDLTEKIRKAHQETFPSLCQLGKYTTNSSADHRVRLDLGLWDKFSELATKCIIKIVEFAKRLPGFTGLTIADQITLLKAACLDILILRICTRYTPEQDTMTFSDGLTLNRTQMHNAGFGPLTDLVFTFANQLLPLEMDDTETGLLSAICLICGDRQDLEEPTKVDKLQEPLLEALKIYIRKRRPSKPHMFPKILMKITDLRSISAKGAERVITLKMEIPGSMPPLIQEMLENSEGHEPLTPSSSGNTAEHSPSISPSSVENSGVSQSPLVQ
Procedure, shortened: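 Fluorescent capillary-electrophoresis detection of GAL4-UAS reporter mRNA defines the endpoint, with induction over DMSO-treated wells scored as activity. Transiently transfected human hepatoma HepG2 cells expressing exogenous NR–Gal4 proteins are exposed to test chemicals for 24 h.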

[18] = biological target: Retinoic acid receptor alpha (Homo sapiens) (UniProt P10276); experiment: ATG_RARa_TRANS: Attagene TRANS-FACTORIAL HepG2 Assay for human Retinoic Acid Receptor alpha (RARa) (AID 2283005; active means hit-call score of the fitted dose curve at least 0.9, where 1 is the maximum)
Retinoic acid receptor alpha (Homo sapiens), sequence (P10276 whole entry, looked up, the tested form may be a part): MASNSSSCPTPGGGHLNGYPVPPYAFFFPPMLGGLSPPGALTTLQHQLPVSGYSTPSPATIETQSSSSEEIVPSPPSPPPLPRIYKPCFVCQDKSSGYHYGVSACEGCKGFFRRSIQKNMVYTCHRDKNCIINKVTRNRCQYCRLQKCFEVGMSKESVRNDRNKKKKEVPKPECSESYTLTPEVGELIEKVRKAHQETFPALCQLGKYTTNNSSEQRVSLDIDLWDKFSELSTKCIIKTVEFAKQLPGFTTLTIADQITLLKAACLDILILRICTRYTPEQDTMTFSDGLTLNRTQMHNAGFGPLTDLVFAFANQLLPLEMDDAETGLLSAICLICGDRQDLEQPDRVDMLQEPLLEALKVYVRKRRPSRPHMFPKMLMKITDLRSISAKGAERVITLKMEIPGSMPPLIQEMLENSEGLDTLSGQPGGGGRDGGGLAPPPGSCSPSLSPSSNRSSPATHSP
Procedure, shortened: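 Reporter transcripts, measured by RT-PCR with fluorescent labeling and capillary electrophoresis after 24 h dosing, reflect activity of an exogenous human RARa–GAL4 fusion in transiently transfected HepG2. Fitted for increase relative to DMSO.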

[19] = biological target: human Peroxisome Proliferator-activated Receptor delta (PPARd), PPARD (gene 5467) (UniProt Q03181); experiment: ATG_PPARd_TRANS: Attagene TRANS-FACTORIAL HepG2 Assay for human Peroxisome Proliferator-activated Receptor delta (PPARd) (AID 2283002; active means hit-call score of the fitted dose curve at least 0.9, where 1 is the maximum)
human Peroxisome Proliferator-activated Receptor delta (PPARd), PPARD (gene 5467), sequence (Q03181 whole entry, looked up): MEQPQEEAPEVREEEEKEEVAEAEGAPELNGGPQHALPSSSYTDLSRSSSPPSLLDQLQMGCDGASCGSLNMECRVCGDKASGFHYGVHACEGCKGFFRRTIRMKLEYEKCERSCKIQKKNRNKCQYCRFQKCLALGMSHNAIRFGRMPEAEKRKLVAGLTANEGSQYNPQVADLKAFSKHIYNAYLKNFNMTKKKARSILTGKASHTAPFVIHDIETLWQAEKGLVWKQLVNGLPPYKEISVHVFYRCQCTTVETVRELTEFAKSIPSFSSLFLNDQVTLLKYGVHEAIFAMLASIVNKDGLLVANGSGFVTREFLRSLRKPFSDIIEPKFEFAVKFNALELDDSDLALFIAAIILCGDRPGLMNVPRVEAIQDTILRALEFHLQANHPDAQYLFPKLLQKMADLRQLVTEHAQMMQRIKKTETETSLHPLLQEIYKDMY
Procedure, shortened: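 Cell-based TRANS reporter: HepG2, transient MRTU transfection, 24 h exposure. Readout = reporter mRNA (RT-PCR/CE, 6-FAM). Gain-of-signal fit vs DMSO control.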

Measured: AC50

Cc1ccc(C(=O)c2ccccc2)cc1
active: [3] 28 µM | [6] 11.3 µM | [8] 26.3 µM | [9] 28.4 µM | [11] 32.1 µM | [12] 100 µM | [13] 19.9 µM
inactive: [1] | [2] | [4] | [5] | [7] | [10] | [14]

c1ccc2c(c1)CCC2
inactive: [1] | [2] | [3] | [4] | [5] | [15] | [16]

Cc1ccc(S(=O)(=O)O)cc1
inactive: [1] | [2] | [3] | [4] | [5] | [15] | [17] | [18] | [13] | [14]

C=CC(=O)OCCC(F)(F)C(F)(F)C(F)(F)C(F)(F)C(F)(F)C(F)(F)C(F)(F)C(F)(F)F
active: [3] 22.1 µM
not listed: [16] | [17] | [18]
inactive: all other assays above
